± gives the standard deviation of the averaged measurements.
Key:
Assay in all cases: cell viability (% of vehicle); higher = less cytotoxic
Settings in all cases: 10 µM; 72 h
HCI01 = test system: HCI01 (cells of a triple-negative basal-like breast cancer xenograft)
HCI03 = test system: HCI03 (cells of an ER-positive luminal breast cancer xenograft)
HCI09 = test system: HCI09 (cells of a triple-negative luminal androgen receptor type breast cancer xenograft)
HCI11 = test system: HCI11 (cells of an ER-positive luminal breast cancer xenograft)
HCI13 = test system: HCI13 (cells of an ER-positive luminal breast cancer xenograft)
HCI16 = test system: HCI16 (cells of a triple-negative basal-like breast cancer xenograft)
UCD52 = test system: UCD52 (cells of a triple-negative basal-like breast cancer xenograft)
WHIM2 = test system: WHIM2 (cells of a triple-negative basal-like breast cancer xenograft)
WHIM30 = test system: WHIM30 (cells of a triple-negative basal-like breast cancer xenograft)
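Note: PDX cells carrying CMV promoter-driven luciferase, viability read as total photon flux per second by IVIS imaging following D-luciferin, vehicle control 0.1% DMSO.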

SMILES | cell viability (HCI01) | cell viability (HCI03) | cell viability (HCI09) | cell viability (HCI11) | cell viability (HCI13) | cell viability (HCI16) | cell viability (UCD52) | cell viability (WHIM2) | cell viability (WHIM30)
Clc1ccccc1C(c1ccccc1)(c1ccccc1)n1ccnc1 [Clotrimazole] | 82.5 ± 21 | 70.8 | 55.1 ± 39 | 95.1 | 85.5 ± 21 | 79.8 | 79.6 ± 8.2 | 73.7 ± 16 | 125 ± 1
CN(C)CCc1c[nH]c2ccc(Cn3cncn3)cc12.O=C(O)c1ccccc1 [Rizatriptan Benzoate] | 108 ± 11 | 118 | 137 ± 72 | 121 | 110 ± 21 | 106 | 102 ± 9.9 | 86.3 ± 21 | 124 ± 6.5
CC(CCC(=O)O)C1CCC2C3C(O)CC4CC(O)CCC4(C)C3CCC12C (configuration not stated) [Ursodiol] | 90.9 ± 70 | 150 | 100.8 ± 0.88 | 95.2 | 126 ± 9.4 | 124 | 89.82 ± 0.32 | 111 ± 9.3 | 155 ± 12
C=C1CCN(C(C)C(O)(Cn2cncn2)c2ccc(F)cc2F)CC1 (configuration not stated) [Efinaconazole] | 119 ± 22 | 148 | 83.3 ± 19 | 91.5 | 126 ± 8.9 | 165 | 85.4 ± 5.2 | 95.9 ± 5.9 | 161 ± 25
CC(=O)O.NC(N)=NN=Cc1c(Cl)cccc1Cl [Guanabenz Acetate] | 134 ± 24 | 122 | 83.5 ± 5.4 | 108 | 101 ± 12 | 158 | 76.9 ± 2.8 | 109 ± 16 | 110 ± 20
CNC(=O)[C@H](Cc1ccccc1)NC(=O)[C@H](CC(C)C)[C@H](CSc1cccs1)C(=O)NO [Batimastat (BB-94)] | 94.3 ± 12 | 88.2 | 78.2 ± 20 | 95.3 | 127 ± 3.9 | 67 | 127 ± 16 | 72 ± 22 | 175 ± 0.83
Cl.NCCCC(N)(C(=O)O)C(F)F.O (racemic) [DL-α-Difluoromethylornithine (hydrochloride hydrate)] | 94.2 ± 12 | 94 | 92.3 ± 10 | 65.9 | 80.9 ± 5.2 | 99.2 | 85.3 ± 3.9 | 91.9 ± 5.5 | 97.1 ± 3.2
CCCCC(=O)N(Cc1ccc(-c2ccccc2-c2nn[nH]n2)cc1)C(C(=O)O)C(C)C (configuration not stated) [Valsartan] | 112 ± 6 | 118 | 118 ± 24 | 97.2 | 116 ± 24 | 119 | 108 ± 10 | 101 ± 16 | 199 ± 25

Reference: the supplement of paper PMC6992640
